Test results from PubChem BioAssay.
Results filed as inconclusive are left out. Activity calls are given as the source filed them.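 Rule for the calls, unless noted: active = cell viability at or below a set limit in both duplicate runs, the limit being the all-compound median minus 4 SD (cut at about 23% in these data, passing the limit was not always enough); inconclusive = no clear call, values can overlap the other calls; inactive = the rest.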

How the values were obtained:
[1] = Her2 expression decrease, cell viability multiplex – SKBR3 breast tumor cells, AlphaScreen, ATP viability, primary screen (AID 461;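 active = Her2 level under about 52% in both replicate screens, with viability over 70% of control, limit read from the data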;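 for Her2 level: lower value means less Her2 protein in the cells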;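 for viability: percent of carrier control wells set as 100% viability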); settings: SKBR3 Her2 protein level, 18-24 h, measured here: SKBR3 viability, ATP luminescence, at 10 µM
[2] = biological target: Receptor tyrosine-protein kinase erbB-2 (Homo sapiens) (UniProt P04626); assay: as above; settings: 18-24 h, at 10 µM, stronger effect = lower value
Sequence of Receptor tyrosine-protein kinase erbB-2 (Homo sapiens) (P04626 whole entry, looked up): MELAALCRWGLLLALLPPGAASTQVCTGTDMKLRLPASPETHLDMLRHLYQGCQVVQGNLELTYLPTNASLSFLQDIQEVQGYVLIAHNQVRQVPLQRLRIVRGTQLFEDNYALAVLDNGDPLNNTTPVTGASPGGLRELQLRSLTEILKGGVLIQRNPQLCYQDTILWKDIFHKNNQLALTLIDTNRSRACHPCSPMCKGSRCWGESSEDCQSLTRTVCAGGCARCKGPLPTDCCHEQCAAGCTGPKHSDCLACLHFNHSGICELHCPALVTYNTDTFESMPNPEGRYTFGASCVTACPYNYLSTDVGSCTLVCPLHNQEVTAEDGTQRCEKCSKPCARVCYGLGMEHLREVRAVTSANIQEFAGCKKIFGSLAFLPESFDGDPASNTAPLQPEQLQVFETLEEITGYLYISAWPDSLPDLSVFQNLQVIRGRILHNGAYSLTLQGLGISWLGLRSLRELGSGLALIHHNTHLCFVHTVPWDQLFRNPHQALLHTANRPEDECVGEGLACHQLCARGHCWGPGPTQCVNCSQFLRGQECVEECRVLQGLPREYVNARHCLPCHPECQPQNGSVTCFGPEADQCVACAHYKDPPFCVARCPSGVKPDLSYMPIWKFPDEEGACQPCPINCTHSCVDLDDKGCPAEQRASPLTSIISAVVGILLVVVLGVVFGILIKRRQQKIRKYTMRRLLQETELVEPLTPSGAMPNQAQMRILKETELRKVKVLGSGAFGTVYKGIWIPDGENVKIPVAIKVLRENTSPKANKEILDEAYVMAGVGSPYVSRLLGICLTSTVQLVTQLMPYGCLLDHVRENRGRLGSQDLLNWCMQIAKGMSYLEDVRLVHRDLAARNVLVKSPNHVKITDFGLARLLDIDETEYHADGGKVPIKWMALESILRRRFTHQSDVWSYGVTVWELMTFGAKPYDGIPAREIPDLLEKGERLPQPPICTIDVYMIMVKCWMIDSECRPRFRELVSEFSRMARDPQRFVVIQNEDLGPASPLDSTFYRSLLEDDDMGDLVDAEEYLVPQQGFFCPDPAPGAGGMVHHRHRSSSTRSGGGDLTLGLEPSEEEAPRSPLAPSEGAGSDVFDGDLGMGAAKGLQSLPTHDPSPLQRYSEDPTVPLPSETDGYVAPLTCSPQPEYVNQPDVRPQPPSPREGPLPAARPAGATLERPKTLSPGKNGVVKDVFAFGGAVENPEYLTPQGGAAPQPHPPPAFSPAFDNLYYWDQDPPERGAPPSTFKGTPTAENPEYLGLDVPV

[3] = reduced viability of SK-BR-3 breast cancer cells – cell-based, 24 h, human, pilot screen (AID 572;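 active = viability at or below 10% of carrier control in both of two separate runs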;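 note: compound exposure lasted between 18 and 24 h rather than exactly 24 h; 100% = carrier-treated control wells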); settings: SK-BR-3 viability, CellTiter-Glo luminescence, at 10 µM, stronger effect = lower value
[4] = HUVEC growth inhibition – cell-based, human, primary screen (AID 575;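 active = viability at or below 30% in both replicate assays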;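 note: 100% = median of untreated cell wells with 0.1% DMSO on each plate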); settings: HUVEC proliferation, CellTiter-Glo luminescence, 72 h; at 10 µM; stronger effect = lower value
[5] = H69AR cell proliferation blockers – human, duplicate replicates, primary screen (AID 580;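 active = viability at or under a set limit in both replicates, limit being median viability minus 3 SD, cut at about 48% in these data, passing the limit was not always enough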;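 note: 100% = mean luminescence of untreated wells and 0% = no signal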); settings: H69AR lung tumor cells viability, ATP luminescence, 72 h; at 10 µM; stronger effect = lower value
[6] = MRP1 drug-resistance reversers in H69AR cells – cell-based, doxorubicin co-treatment, pilot screen (AID 601;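 active = viability loss from added drug above about 55%, and viability with drug at most 40%, in both replicates, limit read from the data, passing the limit was not always enough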); settings: CellTiter-Glo, 72 h, at 10 µM; for differential viability (reversal): stronger effect = higher value
[7] = yeast transport mutant growth inhibition pilot in 384-well plates, post-Golgi transport modulator project (AID 636; in the data active = inhibition above about 31%); settings: absorbance 615 nm, about 18 h, stronger effect = higher value
[8] = growth suppression of yeast trafficking mutant, preliminary HTS, modulators of trafficking downstream of Golgi apparatus project, 1536-format plate, OD 615 nm (AID 637; in the data active = inhibition above about 30%); settings: yeast transport mutant growth, absorbance 615 nm, 18 h; stronger effect = higher value
[9] = S. cerevisiae growth inhibition in permissive medium (OD615), pilot counter-assay for S. cerevisiae lifespan shortening project, permissive growth control (AID 705;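 active = growth inhibition above 25% in both replicates, a cutoff set 3 SD above the mean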); settings: OD615, 24 h, at 10 µM, stronger effect = higher value
[10] = S. cerevisiae growth inhibition in restrictive medium, OD615, pilot screen, restrictive growth control, yeast lifespan reduction project (AID 706;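 active = growth inhibition above a set limit, 3 SD over mean compound inhibition, in both replicates, cut at about 43% in these data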;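 note: modified DeaD lifespan yeast strain shifted to restrictive glucose medium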); settings: OD615, 48 h, at 10 µM, stronger effect = higher value
[11] = doxorubicin toxicity protection in MRP-1 cells – H69AR cells, CellTiter-Glo, duplicate, MRP-1 activator project, pilot screen (AID 807;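 active = viability increase at or above a cutoff of the median across tested compounds plus 3 SD, cut at about 8.5% in these data, passing the limit was not always enough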;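 note: compound pretreatment 18-22 h then 72 h combined with doxorubicin; 0% = doxorubicin alone and 100% = vehicle without doxorubicin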); settings: H69AR viability with doxorubicin, CellTiter-Glo luminescence; at 10 µM; stronger effect = higher value
[12] = viability of HCT116 without oncogenic beta-catenin – human colon tumor cells, pilot screen (AID 823); settings: HCT116 beta-catenin knockout viability, CellTiter-Glo, 60 h; at 10 µM; stronger effect = lower value;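 note: 0% = wells killed by 20 µM Hyamine and 100% = untreated DMSO cell wells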
[13] = viability of PTEN-null HCT116 cells – cell-based, HCT116 clonal line, CellTiter-Glo, pilot screen (AID 824;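 active = viability at or below 27.92% in each of two runs, the all-compound median minus 4 SD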;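 note: 0% = 20 µM Hyamine control and 100% = vehicle cell control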); settings: HCT116 PTEN-deleted viability, 60 h, at 10 µM, stronger effect = lower value
[14] = RAM pathway blockade in budding yeast – dse1pr::URA3 reporter, 5-FOA selection, pilot screen (AID 869;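 active = inhibition over a set limit, the all-compound mean plus 3 SD, in both replicate runs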;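 note: 0% = DMSO wells with no growth and 100% = 10 µM 1-NA-PP1 with full growth; RAM network block rescues cells from 5-FOA so hits raise OD615 growth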); settings: S. cerevisiae dse1pr::URA3 5-FOA growth, OD615, 2 d; at 10 µM; stronger effect = higher value; strain carries analog-sensitive mutant Cbk1 kinase
[15] = RAM signaling pathway blockade in yeast – S. cerevisiae, Pdr1DBD-CYC8 efflux-inhibited sensitized strain, primary screen (AID 1298;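 active = RAM network inhibition above 8.4% in each of two replicates, 3 SD over the compound average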;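 note: 0% = DMSO untreated cells without growth and 100% = 10 µM 1-NA-PP1 full growth; higher means more yeast growth rescued from 5-FOA killing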); settings: S. cerevisiae cbk1-as DSE1-URA3 strain, 5-FOA growth OD615, 2 d; at 50 µM; stronger effect = higher value
[16] = H69AR cells + 2 uM doxorubicin, measured here: viability with 2 uM doxorubicin, stronger effect = lower value
[17] = H69AR cells, compound alone cytotoxicity

| SMILES | viability [1] [%] | Her2 level [2] | viability [3] | viability [4] | viability [5] | differential viability (reversal) ([6]; H69AR cells + 2 uM doxorubicin) | viability [6, 16] [%] | viability [6, 17] [%] | inhibition [7] | inhibition [8] | growth inhibition [9] | growth inhibition [10] | viability increase [11] | viability [12] | viability [13] | inhibition [14] | RAM network inhibition [15] |
| --- | --- | --- | --- | --- | --- | --- | --- | --- | --- | --- | --- | --- | --- | --- | --- | --- | --- |
| CCc1c(C)c2c(C)nn(-c3ccccc3)c2[nH]c1=O | 83 | 81.5% (inactive) | 83% (inactive) | 68.9% (inactive) | 90.1% (inactive) | 5.91% (inactive) | 84.2 | 90.1 | -0.65% (inactive) | -1.31% (inactive) | -3.86% (inactive) | 4.15% (inactive) | -2.75% (inactive) | 85.1% (inactive) | 79% (inactive) | 1.53% (inactive) | 0.31% (inactive) |
| CCOC(=O)N1CCC(NC(=O)c2cc3c(=O)n(C)c4ccccc4c3n2C)CC1 | 88 | 94% (inactive) | 88% (inactive) | 71.3% (inactive) | 73.1% (inactive) | -4.2% (inactive) | 77.3 | 73.1 | -2.67% (inactive) | -1.17% (inactive) | -11.7% (inactive) | -13% (inactive) | -3.46% (inactive) | 80.2% (inactive) | 84.5% (inactive) | 2.96% (inactive) | 9.59% (inactive) |
| COC(=O)CN1C(=O)C(O)(CC(=O)c2ccc(C)cc2)c2cc(Br)ccc21 (stereo not given) | 102 | 96.5% (inactive) | 102% (inactive) | 88.2% (inactive) | 81.6% (inactive) | -11.8% (inactive) | 93.3 | 81.6 | -0.27% (inactive) | -1.5% (inactive) | -15.5% (inactive) | 2.94% (inactive) | -0.78% (inactive) | 91% (inactive) | 92.5% (inactive) | 1.67% (inactive) | 2.87% (inactive) |
| Cc1cccc(OCc2nc(C#N)c(NCCN(C)C)o2)c1 | 97 | 81.5% (inactive) | 97% (inactive) | 79.7% (inactive) | 84.8% (inactive) | -2.44% (inactive) | 87.3 | 84.8 | -2.4% (inactive) | -2.46% (inactive) | -4.31% (inactive) | 1.57% (inactive) | -3.62% (inactive) | 102% (inactive) | 103% (inactive) | 0.445% (inactive) | 3.81% (inactive) |
| Cc1onc(-c2ccccc2Cl)c1C(=O)Nc1cnn(Cc2ccccc2)c1 | 88.5 | 98% (inactive) | 88.5% (inactive) | 73.6% (inactive) | 81.5% (inactive) | -5.4% (inactive) | 86.9 | 81.5 | -5.73% (inactive) | 0.33% (inactive) | -12.3% (inactive) | -9.34% (inactive) | 1.54% (inactive) | 83.2% (inactive) | 73% (inactive) | 1.07% (inactive) | 2.37% (inactive) |
| COc1ccccc1Oc1ccc(S(=O)(=O)N2CCOCC2)cc1S(=O)(=O)N1CCOCC1 | 86.5 | 121% (inactive) | 86.5% (inactive) | 101% (inactive) | 83.6% (inactive) | -4.58% (inactive) | 88.1 | 83.6 | -0.77% (inactive) | -6.67% (inactive) | -16.4% (inactive) | -21.3% (inactive) | -0.17% (inactive) | 93.6% (inactive) | 98.3% (inactive) | 2.41% (inactive) | 4.3% (inactive) |
| O=C(Cn1cc2c(n1)CCCC2)NCCc1ccccc1 | 105 | 100% (inactive) | 105% (inactive) | 103% (inactive) | 88.4% (inactive) | -22.7% (inactive) | 111 | 88.4 | -1.6% (inactive) | -4.33% (inactive) | -2.47% (inactive) | -9.12% (inactive) | -0.17% (inactive) | 106% (inactive) | 95.3% (inactive) | 1.38% (inactive) | 1.42% (inactive) |
| Cc1cccc(NC(=O)Nc2cccc(C#N)c2)n1 | 100 | 66.5% (inactive) | 100% (inactive) | 63.2% (inactive) | 84% (inactive) | -3.47% (inactive) | 87.5 | 84 | 0.38% (inactive) | 3.67% (inactive) | -8.45% (inactive) | 0.81% (inactive) | -4.03% (inactive) | 43.5% (inactive) | 46% (inactive) | 3.24% (inactive) | 2.88% (inactive) |
| COc1ccccc1N(CC(=O)NCc1ccccn1)S(C)(=O)=O | 126 | 105% (inactive) | 126% (inactive) | 89.2% (inactive) | 95.7% (inactive) | 4.02% (inactive) | 91.6 | 95.7 | -1.3% (inactive) | -1.17% (inactive) | -1.19% (inactive) | -24.7% (inactive) | -3.02% (inactive) | 97.3% (inactive) | 91.5% (inactive) | 0.815% (inactive) | 4.8% (inactive) |
| Cc1ccc(N2CCN(S(=O)(=O)N(C)C)CC2)c(C)c1 | 98.5 | 116% (inactive) | 98.5% (inactive) | 90.6% (inactive) | 83.5% (inactive) | -9.57% (inactive) | 93.1 | 83.5 | 1.73% (inactive) | 1.17% (inactive) | -11.1% (inactive) | -7.42% (inactive) | 0.57% (inactive) | 90.6% (inactive) | 88.1% (inactive) | 2.69% (inactive) | 6.03% (inactive) |
